The values that follow come from PubChem BioAssay (NCI).

Structures are written as SMILES. Compounds without any hit were thinned out: in the full panel of roughly 83,000, 20% have a hit.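 Testing used 96-well plates and a 48-hour single-concentration exposure. Example: -40 means 40% of the starting cells died.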 The source made the active and inactive calls. How the source made its calls: active means growth percent below 10; inactive means the rest.

The assay relates to A498 renal. Kind of assay: NCI-60 one-dose screen, 48 h (100 = growth as untreated, 0 = no growth, -100 = all killed). Conditions: 10 µM unless noted.
With `CCOC(=O)c1c(C)c2c(n1Cc1ccccc1)CSCC2=O`, the growth was 25.6% [100 µM] (inactive).
The result for `O=C(CN1CCN(c2cc3c(cc2F)c(=O)c(C(=O)O)cn3C2CC2)CC1)N/N=C/c1ccco1` reads 91.7% (inactive); that for `Clc1ccc(-c2cc(-c3ccccc3)nc(NCCNc3ccnc4cc(Cl)ccc34)n2)cc1`, 53.3% (inactive).
The result for `N#C/C(=C\C=C\c1ccc(-c2cc(Cl)ccc2Cl)o1)c1nc2ccccc2s1` reads 126% (inactive); that for `COc1cc(OC)c(C(=O)C(CN(C)C)CN(C)C)cc1OC`, 113% (inactive); that for `CCn1cc(CNc2ccc(C(=O)Nc3cc4cc(OC)c(OC)cc4c(C)n3)cc2)cn1`, 73.8% (inactive).
The result for `N#Cc1c(-c2ccccc2)nc(SCc2nnc(-c3ccc(Cl)cc3)o2)[nH]c1=O` reads 107% (inactive).
With `O=P(O)(O)OCC1OC(n2cnc3c(NCc4ccco4)ncnc32)C(O)C1O` (stereo not given), the growth was 7.68% (active).
Take `CCN(CC)CCCN1C(=O)c2c(c(C)c3c(oc4ccc(O)cc43)c2C)C1=O`: the growth is 94.8% (inactive).
The result for `O=[N+]([O-])c1ccc(-c2cn3nc(-c4c[nH]c5ccccc45)sc3n2)cc1` reads 85.9% (inactive); that for `Cc1nc2ccccc2c(/C=C/c2ccccc2)c1C(=O)/C=C/c1ccccc1`, 74% (inactive); that for `O=C1Nc2c(C(=O)O)cccc2/C1=N/c1n[nH]c(=S)s1`, 115% (inactive).
`CC(=O)Oc1ccc(OC(C)=O)c2ccccc12`: the growth is 118% (inactive).
The result for `COC(=O)/C=C1/SC(=Nc2ccc([N+](=O)[O-])cc2)N(CCc2c[nH]c3ccc(O)cc23)C1=O` reads 80.5% (inactive); that for `[2H]C([2H])([2H])Oc1ccc(F)cc1/C=C/C(=O)/C=C(/C=C/c1cc(F)ccc1OC([2H])([2H])[2H])OB(F)F`, 111% (inactive).
The result for `Nc1c(C(=O)Nc2cccc(Cl)c2)sc2nc3c(cc12)CCCC3` reads 87.6% (inactive); that for `NS(=O)(=O)c1ccc(C(=O)NN2C(=O)c3c(Br)c(Br)c(Br)c(Br)c3C2=O)cc1`, 81.7% (inactive).
As for `Cc1c(Cl)cccc1C(=O)Nc1nc2c(s1)CN(C(=O)c1ccc(C(F)(F)F)cc1)CC2`, the growth is -20.1% (active).
The result for `CCCCCN(CCCCC)CC(O)c1cc(C)c2ccc3cc(C(C)C)ccc3c2c1` (stereo not given) reads 19.5% (inactive).
Take `CCC1S/C(=N\N=C(\C)c2cc3cc(Cl)ccc3o2)N(c2ccccc2)C1=O` (stereo not given): the growth was 22.2% (inactive).
Consider `CN1C(=O)/C(=C/c2ccc(C(=O)Nc3ncc(Cc4cccc(Cl)c4)s3)cc2)SC1=S`, for which the growth is 74.9% (inactive).
The result for `O=C(NCc1cccc(CNC(=O)Nc2nc3ccccc3[nH]2)c1)Nc1nc2ccccc2[nH]1` reads -31% (active); that for `COc1ccc(Cn2cc3c(c2-c2ccccc2)CCc2cnoc2-3)cc1`, 33.3% (inactive); that for `Cc1ccc(CNc2c3ccccc3nc3ccccc23)cc1`, 7.64% (active).
Take `FC(F)(F)c1ccc(Cn2cc(CSc3nc4ccccc4s3)nn2)cc1`: the growth was 86% (inactive).
The result for `COc1cc(OC)c2sc(-c3ccc(-n4cncc4-c4cc(OC)c(OC)c(OC)c4)cc3)nc2c1` reads 48.5% (inactive).
The result for `C#CCn1cnc2cnc(Nc3cccc(NC(=O)C=C)c3)nc21` reads 72% [6.25 µM] (inactive); that for `CC(=O)/C(=C/c1ccc([N+](=O)[O-])cc1)C(=O)c1ccccc1`, 112% (inactive).
The result for `CCOC(=O)/C=C1\S/C(=N\Nc2cc(=O)[nH]c3ccccc23)N(c2ccccc2)C1=O` reads 125% (inactive); that for `Cc1ccc(/C=C/C(=O)c2ccc(-n3cc(CN4CCN(c5cc6c(cc5F)c(=O)c(C(=O)O)cn6C5CC5)CC4)nn3)cc2)cc1`, 64.5% (inactive).
